Results filed as inconclusive are left out. Active and inactive are the calls of the source. How the source made its calls: active means hit-call score of the fitted dose curve at least 0.9, where 1 is the maximum; inconclusive means response in the unintended direction; inactive means score below 0.9.

Experiment [1] addresses Cytochrome P450 2C19 (Homo sapiens) (UniProt P33261). The experiment can be described thus: NVS_ADME_hCYP2C19: NovaScreen (NVS) CYP450-related Enzyme Activity (ADME) Assay for human CYP2C19 (AID 2283113).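 Further: potency for inhibition seen as loss of fluorescent signal.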 In a few lines: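 Fluorescence intensity was measured 1 hour after chemicals were added to insect-cell-derived recombinant CYP2C19 with fluorogenic substrate. Decreased signal versus acetonitrile control was taken as reduced enzyme activity; initial testing used 10 uM in duplicate.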

Experiment [2] concerns the target human Dual Specificity Protein Phosphatase 3 (DUSP3), DUSP3 (gene 1845) (UniProt P51452). The experiment in a line: NVS_ENZ_hDUSP3: NovaScreen (NVS) Enzymatic Assay for human Dual Specificity Protein Phosphatase 3 (DUSP3) (AID 2283152).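 Further: phosphatase activity of recombinant human DUSP3 on a fluorogenic substrate without cells.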 The gist of the method:
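Cell-free fluorescence-intensity enzyme activity assay with recombinant protein and substrate; loss of signal fitted relative to DMSO baseline. Primary screen in duplicate at 25 uM, actives then run in concentration series; measured 0 h after dosing.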

For experiment [3], the target named is human Ephrin type-A Receptor 1 (EphA1), EPHA1 (gene 2041) (UniProt P21709). The experiment can be described thus: NVS_ENZ_hEphA1: NovaScreen (NVS) Enzymatic Assay for human Ephrin type-A Receptor 1 (EphA1) (AID 2283158).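 Further: activity is signal loss versus DMSO meaning EphA1 kinase inhibition.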 In a few lines: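 Chemicals first tested in duplicate at 25 uM against recombinant EphA1 with a fluorescent substrate; those passing threshold went to singleton dose-response topping at 50 uM. Activity read 1 h later as mobility-shift fluorescence, loss of signal relative to DMSO.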

Experiment [4] has as its target Cytochrome P450 3A4 (Homo sapiens) (UniProt P08684). The experiment can be described thus: NVS_ADME_hCYP3A4: NovaScreen (NVS) CYP450-related Enzyme Activity (ADME) Assay for human CYP3A4 (AID 2283110). The gist of the method:
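Activity is derived from decreased fluorescence intensity relative to acetonitrile, measured 0.33 hour after dosing insect-cell-expressed CYP3A4 in a cell-free format. Screening used 10 uM in duplicate before concentration-response follow-up.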

For experiment [5], the target named is human Phosphoinositide 3-kinase alpha (PI3Ka), PIK3CA (gene 5290) (UniProt P42336). The experiment can be described thus: NVS_ENZ_hPI3Ka: NovaScreen (NVS) Enzymatic Assay for human Phosphoinositide 3-kinase alpha (PI3Ka) (AID 2283196). The gist of the method:
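Recombinant human PI3Kα with fluorescent substrate, 1 h, product separated by electrophoretic mobility shift; 25 uM duplicate screen, hits (e.g., 30% inhibition) retested singly up to 50 uM; loss of signal vs DMSO.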

In experiment [6] the target is human Matrix Metalloproteinase-9 (MMP9), MMP9 (gene 4318) (UniProt P14780). The experiment in a line: NVS_ENZ_hMMP9: NovaScreen (NVS) Enzymatic Assay for human Matrix Metalloproteinase-9 (MMP9) (AID 2283190).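 Further: cell-free recombinant MMP9 protease activity read by fluorescent substrate signal; active means inhibition seen as loss of fluorescence signal versus DMSO.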 The gist of the method:
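Cell-free recombinant MMP9 enzyme activity measured by fluorescence intensity 1 h after dosing. Primary screen in duplicate at 25 uM, actives followed in concentration series; loss of signal relative to DMSO.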

For experiment [7], the target named is human CYP2D6, CYP2D6 (gene 1565) (UniProt P10635). The experiment in a line: NVS_ADME_hCYP2D6: NovaScreen (NVS) CYP450-related Enzyme Activity (ADME) Assay for human CYP2D6 (AID 2283107). The gist of the method:
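Insect-cell recombinant enzyme + fluorogenic substrate, cell-free; 1 h incubation; fluorescence intensity readout. Acetonitrile = neg. ctrl/baseline. Single-point 10 uM, duplicate; follow-up concentration series.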

The target of experiment [8] is human Esterase Plasma (ES), BCHE (gene 590) (UniProt P06276). The experiment in a line: NVS_ENZ_hES: NovaScreen (NVS) Enzymatic Assay for human Esterase Plasma (ES) (AID 2283157). In a few lines:
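Screening ran at 25 uM in duplicate, followed by singleton concentration series reaching 50 uM for actives. Human plasma protein, colorimetric detection, 0.25 h exposure, DMSO negative control.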

In experiment [9] the target is sheep Cyclooxygenase-1 (Cox1), PTGS1 (gene 443551) (UniProt P05979). The experiment in a line: NVS_ENZ_oCOX1: NovaScreen (NVS) Enzymatic Assay for sheep Cyclooxygenase-1 (Cox1) (AID 2283239).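 Further: actives reduce cyclooxygenase activity so potencies are for inhibitors.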 In a few lines: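 Absorbance read-out of cyclooxygenase activity in a cell-free preparation from sheep seminal vesicles, taken 0.66 hour after dosing. Initial testing was in duplicate at 25 uM, and confirmatory testing was run in concentration series.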

Experiment [10] deals with human Phosphodiesterase 10 (PDE10), PDE10A (gene 10846) (UniProt Q9Y233). The experiment in a line: NVS_ENZ_hPDE10: NovaScreen (NVS) Enzymatic Assay for human Phosphodiesterase 10 (PDE10) (AID 2283195). The gist of the method:
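Readout is fluorescence intensity following electrophoretic mobility-shift separation, 1 h after dosing of isolated PDE10A protein. Hits meeting a preset threshold at 25 uM went to concentration series (max 50 uM), analysed relative to DMSO.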

The target of experiment [11] is human Caspase 5 (CASP5), CASP5 (gene 838) (UniProt P51878). The experiment in a line: NVS_ENZ_hCASP5: NovaScreen (NVS) Enzymatic Assay for human Caspase 5 (CASP5) (AID 2283137). In a few lines:
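Loss of fluorescent signal versus DMSO scored for E. coli-derived human CASP5 cleaving a fluorescent substrate, 2 h post-dosing; compounds first tested at 25 uM in duplicate, hits rerun in concentration series with 50 uM top concentration.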

Experiment [12] has as its target human CYP1A2, CYP1A2 (gene 1544) (UniProt P05177). The experiment in a line: NVS_ADME_hCYP1A2: NovaScreen (NVS) CYP450-related Enzyme Activity (ADME) Assay for human CYP1A2 (AID 2283102). The gist of the method: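 rec. hCYP1A2 (insect cells), cell-free; fluorogenic substrate; 0.5 h; FI read. Baseline = acetonitrile; signal loss = inhibition. 10 uM duplicate primary → conc. series for actives.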

For experiment [13], the target named is rat Constitutive Nitric Oxide Synthase (CNOS), Nos1 (gene 24598) (UniProt P29476). The experiment can be described thus: NVS_ENZ_rCNOS: NovaScreen (NVS) Enzymatic Assay for rat Constitutive Nitric Oxide Synthase (CNOS) (AID 2283236). The gist of the method:
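Single 25 uM duplicate screen, then concentration series to 50 uM for chemicals meeting threshold. Rat brain membrane-derived CNOS activity detected radiometrically by filtration and scintillation counting, 1 h after compound addition; DMSO as baseline.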

In experiment [14] the target is human Beta-secretase (BACE), BACE1 (gene 23621) (UniProt P56817). The experiment in a line: NVS_ENZ_hBACE: NovaScreen (NVS) Enzymatic Assay for human Beta-secretase (BACE) (AID 2283140).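 Further: hits are inhibitors that reduce fluorescent substrate signal versus DMSO.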 The gist of the method:
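Enzyme from SF9 cells was incubated 1 hour with compound and fluorogenic substrate, activity read by fluorescence. Single-concentration duplicates at 25 uM preceded concentration-response follow-up; fitting relative to DMSO baseline.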

In experiment [15] the target is human Vascular Endothelial Growth Factor Receptor 1 (VEGFR1), FLT1 (gene 2321) (UniProt P17948). The experiment can be described thus: NVS_ENZ_hVEGFR1: NovaScreen (NVS) Enzymatic Assay for human Vascular Endothelial Growth Factor Receptor 1 (VEGFR1) (AID 2283226). The gist of the method: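 Kinase activity of recombinant human VEGFR1 was read by fluorescence after electrophoretic separation of product from substrate, 1 h post-dosing; initial duplicate single-point testing at 25 uM, followed by concentration-series follow-up, with DMSO as baseline.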

Experiment [16] has as its target human MAP Kinase-Activated Protein Kinase 2 (MAPKAPK2), MAPKAPK2 (gene 9261) (UniProt P49137). The experiment in a line: NVS_ENZ_hMAPKAPK2: NovaScreen (NVS) Enzymatic Assay for human MAP Kinase-Activated Protein Kinase 2 (MAPKAPK2) (AID 2283178). In a few lines: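 Chemicals screened in duplicate at 25 uM, then to 50 uM top concentration in concentration-response, against recombinant human MAPKAPK2; substrate conversion read 1 hr post-dosing by fluorescence after electrophoretic mobility-shift separation, loss-of-signal relative to DMSO.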

Experiment [17] deals with human Matrix Metalloproteinase-2 (MMP2), MMP2 (gene 4313) (UniProt P08253). The experiment can be described thus: NVS_ENZ_hMMP2: NovaScreen (NVS) Enzymatic Assay for human Matrix Metalloproteinase-2 (MMP2) (AID 2283184). The gist of the method:
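Compounds first screened in duplicate at a single 25 uM, with actives followed up in concentration series. Recombinant human MMP2 cleaves a fluorogenic substrate; fluorescence taken at 1 h, inhibition fitted relative to DMSO.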

Experiment [18] has as its target sheep Cyclooxygenase-2 (Cox2), PTGS2 (gene 443460) (UniProt P79208). The experiment in a line: NVS_ENZ_oCOX2: NovaScreen (NVS) Enzymatic Assay for sheep Cyclooxygenase-2 (Cox2) (AID 2283231). The gist of the method:
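Enzyme from ovine placenta, cell-free; colorimetric absorbance read 0.66 hour after dosing, loss of signal vs DMSO. Screened in duplicate at 25 uM, then concentration-response up to 50 uM.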

For experiment [19], the target named is guinea pig Leukotriene D4 Receptor (LTD4), CYSLTR1 (gene 100135514) (UniProt Q2NNR5). The experiment in a line: NVS_GPCR_gLTD4: NovaScreen (NVS) G Protein-Coupled Receptor Assay for guinea pig Leukotriene D4 Receptor (LTD4) (AID 2283248). In a few lines: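 Guinea pig lung membrane preparation; bound radioligand measured by filter scintillation after 1 h, loss of signal versus DMSO marking displacement. Compounds tested at 25 uM in duplicate, hits retested to max 50 uM.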
Chain of guinea pig Leukotriene D4 Receptor (LTD4), CYSLTR1 (gene 100135514) (Q2NNR5 whole entry, looked up): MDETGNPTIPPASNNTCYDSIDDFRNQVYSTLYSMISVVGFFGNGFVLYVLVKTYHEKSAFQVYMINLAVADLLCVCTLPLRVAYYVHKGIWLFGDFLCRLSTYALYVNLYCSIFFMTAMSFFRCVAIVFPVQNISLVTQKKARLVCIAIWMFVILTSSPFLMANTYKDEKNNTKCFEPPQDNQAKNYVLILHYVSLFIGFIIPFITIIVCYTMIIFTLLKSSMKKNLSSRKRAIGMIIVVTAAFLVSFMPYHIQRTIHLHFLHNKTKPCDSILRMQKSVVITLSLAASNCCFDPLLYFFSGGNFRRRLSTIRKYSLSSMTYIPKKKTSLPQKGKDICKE

Chain of Cytochrome P450 3A4 (Homo sapiens) (P08684 whole entry, looked up): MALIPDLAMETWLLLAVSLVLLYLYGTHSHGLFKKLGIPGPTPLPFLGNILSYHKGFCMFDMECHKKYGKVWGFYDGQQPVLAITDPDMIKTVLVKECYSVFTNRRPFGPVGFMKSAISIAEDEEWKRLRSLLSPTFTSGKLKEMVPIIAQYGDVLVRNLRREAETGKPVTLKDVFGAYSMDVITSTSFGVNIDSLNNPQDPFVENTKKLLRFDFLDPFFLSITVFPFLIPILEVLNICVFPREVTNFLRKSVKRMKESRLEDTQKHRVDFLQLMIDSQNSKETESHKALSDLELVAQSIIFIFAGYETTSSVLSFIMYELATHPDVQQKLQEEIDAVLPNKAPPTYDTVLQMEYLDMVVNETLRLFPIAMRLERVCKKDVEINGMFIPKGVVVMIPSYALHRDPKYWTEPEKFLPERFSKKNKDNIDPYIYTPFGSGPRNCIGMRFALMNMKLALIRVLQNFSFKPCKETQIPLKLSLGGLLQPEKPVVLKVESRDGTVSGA
Chain of human Ephrin type-A Receptor 1 (EphA1), EPHA1 (gene 2041) (P21709 whole entry, looked up): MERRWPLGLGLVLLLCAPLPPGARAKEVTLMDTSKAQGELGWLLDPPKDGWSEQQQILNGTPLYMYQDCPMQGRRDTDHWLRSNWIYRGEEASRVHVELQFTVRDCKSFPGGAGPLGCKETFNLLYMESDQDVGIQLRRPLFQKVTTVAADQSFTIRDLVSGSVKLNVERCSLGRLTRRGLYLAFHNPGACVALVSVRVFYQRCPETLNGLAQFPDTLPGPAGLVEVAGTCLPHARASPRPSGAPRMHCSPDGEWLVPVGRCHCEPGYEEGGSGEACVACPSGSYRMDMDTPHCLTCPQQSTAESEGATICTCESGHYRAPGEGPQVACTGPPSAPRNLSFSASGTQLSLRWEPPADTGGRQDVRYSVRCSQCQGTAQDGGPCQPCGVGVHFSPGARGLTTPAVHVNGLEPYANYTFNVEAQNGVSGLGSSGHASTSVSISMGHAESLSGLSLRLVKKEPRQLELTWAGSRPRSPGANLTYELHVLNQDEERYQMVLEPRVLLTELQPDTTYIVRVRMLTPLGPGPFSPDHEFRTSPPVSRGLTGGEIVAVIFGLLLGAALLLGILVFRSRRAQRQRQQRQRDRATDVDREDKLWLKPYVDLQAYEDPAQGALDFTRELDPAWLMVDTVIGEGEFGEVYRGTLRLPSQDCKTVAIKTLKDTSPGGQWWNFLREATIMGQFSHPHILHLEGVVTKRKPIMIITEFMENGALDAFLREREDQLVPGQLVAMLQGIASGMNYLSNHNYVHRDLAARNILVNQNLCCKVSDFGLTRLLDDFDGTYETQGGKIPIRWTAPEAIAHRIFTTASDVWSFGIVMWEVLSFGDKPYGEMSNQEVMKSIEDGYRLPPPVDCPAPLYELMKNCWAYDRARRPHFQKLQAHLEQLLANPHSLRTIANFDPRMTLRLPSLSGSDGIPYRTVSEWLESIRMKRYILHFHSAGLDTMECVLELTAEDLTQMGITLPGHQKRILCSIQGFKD
Chain of human Matrix Metalloproteinase-9 (MMP9), MMP9 (gene 4318) (P14780 whole entry, looked up): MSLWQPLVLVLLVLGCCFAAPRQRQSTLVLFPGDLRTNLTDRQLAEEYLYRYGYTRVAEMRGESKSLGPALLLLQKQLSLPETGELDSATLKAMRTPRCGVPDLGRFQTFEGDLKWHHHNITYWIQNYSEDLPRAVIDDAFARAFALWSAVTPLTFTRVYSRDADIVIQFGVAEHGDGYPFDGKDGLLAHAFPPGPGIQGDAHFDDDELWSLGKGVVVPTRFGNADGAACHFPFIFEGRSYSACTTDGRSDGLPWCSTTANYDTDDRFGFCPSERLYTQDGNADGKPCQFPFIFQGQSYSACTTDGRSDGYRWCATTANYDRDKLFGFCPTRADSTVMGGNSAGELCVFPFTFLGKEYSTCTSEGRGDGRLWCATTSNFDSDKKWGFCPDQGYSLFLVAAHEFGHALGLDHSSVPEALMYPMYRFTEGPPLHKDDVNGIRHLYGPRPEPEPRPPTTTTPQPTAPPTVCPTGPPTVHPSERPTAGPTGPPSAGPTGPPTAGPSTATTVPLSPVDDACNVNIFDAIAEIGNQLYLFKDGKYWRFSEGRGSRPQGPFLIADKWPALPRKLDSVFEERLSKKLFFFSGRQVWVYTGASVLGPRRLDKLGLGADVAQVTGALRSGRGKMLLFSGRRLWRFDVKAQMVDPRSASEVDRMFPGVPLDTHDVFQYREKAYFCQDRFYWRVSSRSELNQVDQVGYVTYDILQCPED
Chain of human Phosphoinositide 3-kinase alpha (PI3Ka), PIK3CA (gene 5290) (P42336 whole entry, looked up): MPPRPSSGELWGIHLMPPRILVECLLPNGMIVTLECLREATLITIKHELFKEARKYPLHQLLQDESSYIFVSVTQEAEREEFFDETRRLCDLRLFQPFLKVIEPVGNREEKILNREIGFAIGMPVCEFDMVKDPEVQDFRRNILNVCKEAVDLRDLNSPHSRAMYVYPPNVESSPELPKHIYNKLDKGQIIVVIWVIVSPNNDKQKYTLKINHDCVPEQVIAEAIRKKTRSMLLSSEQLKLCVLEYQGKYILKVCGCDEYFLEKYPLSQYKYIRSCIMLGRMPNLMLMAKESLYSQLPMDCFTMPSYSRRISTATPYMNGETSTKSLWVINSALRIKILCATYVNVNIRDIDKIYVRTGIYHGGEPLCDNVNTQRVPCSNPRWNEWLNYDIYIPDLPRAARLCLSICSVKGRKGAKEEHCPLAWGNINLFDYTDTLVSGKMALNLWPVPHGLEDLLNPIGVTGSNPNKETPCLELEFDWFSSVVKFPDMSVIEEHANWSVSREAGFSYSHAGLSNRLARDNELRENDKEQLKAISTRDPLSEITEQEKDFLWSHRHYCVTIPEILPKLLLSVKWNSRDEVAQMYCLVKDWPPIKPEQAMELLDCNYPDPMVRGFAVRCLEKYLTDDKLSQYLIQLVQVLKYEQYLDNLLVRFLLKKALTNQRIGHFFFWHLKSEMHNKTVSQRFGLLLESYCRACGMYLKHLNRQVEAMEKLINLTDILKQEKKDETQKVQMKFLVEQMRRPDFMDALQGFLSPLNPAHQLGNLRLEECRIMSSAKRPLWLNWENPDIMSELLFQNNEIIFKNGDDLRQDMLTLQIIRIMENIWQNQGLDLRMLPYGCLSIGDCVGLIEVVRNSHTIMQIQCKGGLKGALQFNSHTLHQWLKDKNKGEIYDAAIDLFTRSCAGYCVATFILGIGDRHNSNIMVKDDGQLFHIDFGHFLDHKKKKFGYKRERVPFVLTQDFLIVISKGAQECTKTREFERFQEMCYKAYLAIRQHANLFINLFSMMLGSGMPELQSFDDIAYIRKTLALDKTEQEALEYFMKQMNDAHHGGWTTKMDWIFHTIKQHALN
Chain of human Dual Specificity Protein Phosphatase 3 (DUSP3), DUSP3 (gene 1845) (P51452 whole entry, looked up): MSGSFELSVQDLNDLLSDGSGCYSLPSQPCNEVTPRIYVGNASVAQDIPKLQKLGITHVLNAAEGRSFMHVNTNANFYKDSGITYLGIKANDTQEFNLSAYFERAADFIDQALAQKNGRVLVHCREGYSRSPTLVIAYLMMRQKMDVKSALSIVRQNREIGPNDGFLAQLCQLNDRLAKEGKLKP
Chain of sheep Cyclooxygenase-1 (Cox1), PTGS1 (gene 443551) (P05979 whole entry, looked up): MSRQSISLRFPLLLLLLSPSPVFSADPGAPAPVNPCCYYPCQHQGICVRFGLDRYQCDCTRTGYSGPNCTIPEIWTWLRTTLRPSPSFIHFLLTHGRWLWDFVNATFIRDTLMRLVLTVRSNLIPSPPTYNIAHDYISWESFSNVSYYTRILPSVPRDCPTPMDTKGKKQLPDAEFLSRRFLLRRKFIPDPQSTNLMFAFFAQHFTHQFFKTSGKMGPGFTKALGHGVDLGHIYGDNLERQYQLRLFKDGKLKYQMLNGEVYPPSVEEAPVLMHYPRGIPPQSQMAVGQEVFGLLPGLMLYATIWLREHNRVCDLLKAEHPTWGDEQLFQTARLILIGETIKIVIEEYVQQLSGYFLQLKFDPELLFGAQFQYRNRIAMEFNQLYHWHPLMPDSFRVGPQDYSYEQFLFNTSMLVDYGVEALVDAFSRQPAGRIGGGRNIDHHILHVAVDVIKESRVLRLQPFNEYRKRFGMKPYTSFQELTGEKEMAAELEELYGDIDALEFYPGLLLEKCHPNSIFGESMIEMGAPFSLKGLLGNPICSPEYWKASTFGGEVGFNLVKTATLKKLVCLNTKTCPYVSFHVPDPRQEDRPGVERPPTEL
Chain of human Caspase 5 (CASP5), CASP5 (gene 838) (P51878 whole entry, looked up): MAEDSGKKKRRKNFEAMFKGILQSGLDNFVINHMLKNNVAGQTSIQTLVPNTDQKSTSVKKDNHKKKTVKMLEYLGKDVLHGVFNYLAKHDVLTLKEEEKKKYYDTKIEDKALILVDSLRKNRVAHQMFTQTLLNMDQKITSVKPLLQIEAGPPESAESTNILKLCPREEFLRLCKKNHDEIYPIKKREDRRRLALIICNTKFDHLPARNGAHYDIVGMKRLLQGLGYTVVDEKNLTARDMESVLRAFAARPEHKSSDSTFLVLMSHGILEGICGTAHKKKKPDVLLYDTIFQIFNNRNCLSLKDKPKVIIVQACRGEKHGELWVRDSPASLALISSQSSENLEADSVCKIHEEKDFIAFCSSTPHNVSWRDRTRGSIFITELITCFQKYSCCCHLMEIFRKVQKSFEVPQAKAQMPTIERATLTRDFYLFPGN

Broadly, the AC50 is the concentration at which the activity in the assay is half-maximal. Consider `c1ccc2sc(SSN3CCOCC3)nc2c1`, for which the half-maximal activity concentration (AC50) was 0.01 µM (active) in experiment [1] and 1.39 µM (active) in [2].

Regarding `CC(=O)CC(=O)Nc1ccccc1C`, in [3], the outcome was inactive.

`C=CC(=O)OCC(C)OCC(C)OCC(C)OC(=O)C=C` (stereo unspecified): the result in experiment [4], in experiment [3] and in [5] was inactive.

Take `C=CC(=O)NC(C)(C)C`: in [2], the half-maximal activity concentration (AC50) was 13.6 µM (active).

For the molecule `C=C(C)OC(C)=O`, the molecule was classed as inactive in experiment [3]. For the same molecule, the concentration at half-maximal activity (AC50) in experiment [6] is 9.44 µM (active).

Take `CC(C)[N+](C)(CCOC(=O)C1c2ccccc2Oc2ccccc21)C(C)C`: the half-maximal activity concentration (AC50) was 0.741 µM (active) in [7] and 2.02 µM (active) in experiment [8].

With `Oc1c(Cl)cc(Cl)c(Cl)c1Cl`, the outcome in [4] and in experiment [9] was inactive.

For `CC=C(C)C(C)=O`, in experiment [3], the molecule was called inactive.

Take `CC=C(C)C=CC=C(C)C`: the call in experiment [3] and in experiment [10] was inactive. In addition, the AC50 in experiment [6] was 4.96 µM (active); in experiment [5] it was 0.976 µM (active).

Regarding `CO[Si](CCCS)(OC)OC`, the AC50 in [11] is 25 µM (active); in experiment [6], 12.4 µM (active); in experiment [5], 39 µM (active).

As for `Cc1ccc([N+](=O)[O-])cc1N`, the molecule was called inactive in [12]. For the same molecule, the results for the half-maximal activity concentration (AC50) in experiment [1] and in [13] were 4.92 µM (active) and 7.96 µM (active), respectively.

`CC(C)CO`: the call in [3] was inactive.

On to `CC(C)CCCCCOC(=O)CS`, for which the figures for the AC50 in [2] and in [6] were 25 µM (active) and 5.63 µM (active), respectively.

Take `Cc1c(O)cccc1O`: the molecule was called inactive in experiment [4]. The AC50 in experiment [6] is 25.5 µM (active); in experiment [9], 5.06 µM (active).

On to `COc1ccc(C(=O)/C(Br)=C\C(=O)O)cc1`, for which the AC50 in experiment [11] was 18.5 µM (active); in experiment [14], 39.1 µM (active); in experiment [6] it was 4.96 µM (active); in experiment [9], 25 µM (active).

For `Nc1cccc(N)n1`, the molecule was classed as inactive in experiment [3] and in [15].

As for `Nc1ccc(C(=O)O)cc1`, the outcome in [16] was inactive.

Consider `CCN1CN(CC)CN(CC)C1`, for which the result in experiment [17] and in [18] was inactive.

As for `C=C(C)C1CC=C(C)CC1` (stereo unspecified), the AC50 in experiment [18] was 19.3 µM (active).

For `CN1CCN(C)CC1`, in experiment [19], the molecule was called inactive.

Source of the values: PubChem BioAssay (EPA / NIEHS).
